The list is not random: actives were taken first. Their share in the collection is about 1.8%.
GSTO1 counter – inhibitors of recombinant GSTO1, primary screen, counter-screen for RBBP9 inhibitor project, biochemical, fluorescence polarization; activity-based probe fluorescence polarization; inhibition, % at 5.96 µM; 1.1% of 300,000 active; AID 1974, 2009;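 active means inhibition above the campaign mean inhibition plus 3 SD, cut at about 35% in these data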;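 further: 0% = GSTO1-1 with DMSO and 100% = wells lacking GSTO1-1 enzyme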
PME-1 inh – PME-1 inhibitors via competitive probe labeling, primary screen, biochemical, fluorescence polarization, FP-Rh probe, HTS. recombinant PME-1. inhibition, % at 5.9 µM. 0.53% of 320,000 active. AID 2130, 2009;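 active means inhibition above the campaign mean of all compounds plus 3 SD, cut at about 26% in these data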;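 further: competitive labeling of PME-1 active site by serine hydrolase directed probe; 0% = PME-1 with DMSO and 100% = wells lacking PME-1 enzyme; inhibitors block probe labeling so polarization falls and inhibition rises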
LYPLA2 inh – LYPLA2 inhibitors, primary screen, counter-screen for PME1 inhibitor project, biochemical, fluorescence polarization, FP-Rh probe ABPP; recombinant LYPLA2; 0.38% of 320,000 active; AID 2177, 2009; inhibition, % at 5.9 µM;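 active means inhibition above the screen-wide mean plus 3 SD, limit set per campaign, cut at about 26% in these data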;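 further: 0% = LYPLA2 with DMSO and 100% = wells lacking LYPLA2 enzyme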
LYPLA1 counter – LYPLA1 inhibitors, primary screen, counter-screen for PME1 inhibitor project, biochemical, fluorescence polarization, FP-Rh probe ABPP | inhibition, % at 5.9 µM | AID 2174, 2009 | recombinant LYPLA1 | 0.16% of 320,000 active;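 active means inhibition above the mean of all tested compounds plus 3 SD, set per campaign, cut at about 14% in these data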;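 further: inhibitors block serine hydrolase probe labeling of LYPLA1 so polarization falls; 0% = enzyme with DMSO and 100% = wells lacking LYPLA1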
Fam108B inh – mouse Fam108B serine hydrolase inhibitors, primary screen, counter-screen for RBBP9 inhibitor project, biochemical, fluorescence polarization | recombinant Fam108B, FP-Rh probe fluorescence polarization | 0.33% of 300,000 active | AID 1947, 2009 | inhibition, % at 9.51 µM;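 active means inhibition above the screen mean inhibition plus 3 SD, computed separately per campaign, cut at about 18% in these data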;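 further: inhibitors lower polarization as less probe binds the enzyme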
PAD4 FP inh – human PAD4 inhibitors, primary screen, biochemical, fluorescence polarization, 1536-well format; inhibition, % at 6.36 µM; 0.41% of 330,000 active; Protein-arginine deiminase type-4 (Homo sapiens), Q9UM07; AID 485272, 2010; recombinant PAD4, RCA probe fluorescence polarization;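 active means percent inhibition above a cutoff equal to the mean of all tested compounds plus 3 SD, cut at about 15% in these data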;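 further: 0% = PAD4 with RCA probe and DMSO and 100% = probe without PAD4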
Target sequence (Q9UM07 whole entry, looked up): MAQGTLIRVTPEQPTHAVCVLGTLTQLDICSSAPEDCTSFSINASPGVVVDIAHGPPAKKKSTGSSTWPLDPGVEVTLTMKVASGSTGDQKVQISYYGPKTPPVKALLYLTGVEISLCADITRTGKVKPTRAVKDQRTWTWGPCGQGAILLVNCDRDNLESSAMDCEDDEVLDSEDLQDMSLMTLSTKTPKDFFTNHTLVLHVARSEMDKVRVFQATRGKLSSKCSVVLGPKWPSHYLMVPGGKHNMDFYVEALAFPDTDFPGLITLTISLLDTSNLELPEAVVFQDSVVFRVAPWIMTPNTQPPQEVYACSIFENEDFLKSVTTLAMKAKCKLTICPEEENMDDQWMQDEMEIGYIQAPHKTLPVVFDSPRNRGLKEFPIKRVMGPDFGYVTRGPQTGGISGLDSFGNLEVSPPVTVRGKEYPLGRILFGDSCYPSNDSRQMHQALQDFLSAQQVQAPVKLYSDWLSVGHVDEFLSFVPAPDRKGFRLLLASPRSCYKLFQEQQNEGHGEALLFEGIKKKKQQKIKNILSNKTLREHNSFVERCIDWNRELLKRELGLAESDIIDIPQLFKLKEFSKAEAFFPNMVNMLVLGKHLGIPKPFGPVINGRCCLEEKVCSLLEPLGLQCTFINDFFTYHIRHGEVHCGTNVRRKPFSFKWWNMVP
GSTO1 confirm – GSTO1 inhibitor hit confirmation, counter-screen for RBBP9 inhibitor project, biochemical, fluorescence polarization, triplicate; shares compounds with GSTO1 counter; recombinant GSTO1, probe fluorescence polarization; inhibition, % at 5.96 µM; 54% of 2,400 active; AID 2176, 2009;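 active means inhibition above the primary screen's cutoff, its mean inhibition plus 3 SD, cut at about 35% in these data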;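 further: loss of polarization as inhibitors block binding of rhodamine sulfonate ester activity probe; 0% = GSTO1 with DMSO and 100% = wells lacking GSTO1 enzyme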
Numbers without * were called inactive; / = no result shown.

SMILES	GSTO1 counter	PME-1 inh	LYPLA2 inh	LYPLA1 counter	Fam108B inh	PAD4 FP inh	GSTO1 confirm
COc1ccc(/C=N/NC(=O)c2ccc(CN3C(=O)c4cccc5cccc3c45)cc2)cc1O	6	-2	-3	-25	9	-2	/
O=C(O)c1cccc(NC2=C(n3nnc4ccccc43)C(=O)c3ccccc3C2=O)c1	62*	1	0	-4	2	5	45*
CN(C)c1ccc(NC(=O)C(=O)C2C(=O)Nc3ccccc32)cc1 (centres undefined)	8	0	-2	-2	-4	-2	/
NC(=O)CCn1c(C(=O)c2ccc(Cl)cc2)c2ccccc2[n+]1[O-]	50*	-5	-2	-3	7	-2	8
CSc1nnc(CCCCCCCCc2nnc(SC)o2)o1	-2	1	10	1	-4	-2	/
C[C@@H]1O[C@@H](Oc2c(-c3ccc(O)c(O)c3)oc3cc(O)cc(O)c3c2=O)[C@H](O)[C@H](O)[C@H]1O	/	/	/	/	/	3	/
CCOC(=O)C1CCCN(c2c(NCCN3CCCCC3CC)c(=O)c2=O)C1 (centres undefined)	58*	9	0	4	2	2	8
N#Cc1nc(COc2ccccc2F)oc1NCCc1ccccc1	43*	3	0	-2	-3	1	18
Cn1c(=O)c2c(ncn2CCC(=O)N/N=C/c2ccccc2)n(C)c1=O	9	5	1	2	4	5	/
Nc1ccc(N(c2ccccc2)c2ccc(N)cc2)cc1	43*	8	4	-2	8	-7	9
Cc1[nH]c2ccccc2c1C(O)CN1CCC2(CC1)OCCO2 (centres undefined)	17	0	3	-1	0	-1	/
CCCCn1c(=O)[nH]c2nc3cc(N)ccc3nc2c1=O	25	23	16	8	9	14	/
CC(=O)C1=C(c2ccccc2)NC(=S)NC1c1ccc(O)c(O)c1 (centres undefined)	45*	4	4	0	-2	0	7
Oc1ccc(/C=N/N=C/c2ccc(O)c(O)c2)cc1O	39*	-26	-10	-10	-9	3	18
CCOC(=O)NC(=O)/C(C#N)=N\Nc1cccc(Cl)c1	-2	-1	-1	3	2	4	/
CCOC(=O)c1ccccc1NC(=O)C1CSC2(C)CCC(=O)N12 (centres undefined)	1	3	5	3	-6	-1	/
CC(=O)c1cccc(CN2CCCC(C(=O)Nc3ccc(-c4ccco4)cc3)C2)c1 (centres undefined)	-5	-7	-5	-6	-3	5	/
CCN(CC)c1ccc(NS(=O)(=O)c2ccc(OC)cc2)cc1	56*	11	4	-2	0	3	56*
CCC(=O)Oc1ccc(C(=O)Nc2cccc(NC(=O)c3ccco3)c2)cc1	2	-3	12	-3	-6	0	/
CCOc1ccc(/C(O)=C2/C(=O)C(=O)N(c3cc(C)on3)C2c2ccc(C(=O)OC)cc2)cc1 (centres undefined)	44*	-3	-5	0	4	-1	0
C/C(=N\NS(=O)(=O)c1ccc(Cl)c([N+](=O)[O-])c1)c1ccc(C)o1	49*	4	7	1	5	2	27
C/C(=N\NS(=O)(=O)c1ccc(Cl)c([N+](=O)[O-])c1)c1cc2ccccc2o1	40*	5	4	0	6	4	14
CC(=O)c1ccc(NC(=O)c2noc(C(C)C)c2[N+](=O)[O-])cc1	4	4	5	0	1	-1	/
CCN(C(=S)Nc1cccnc1)c1ccccc1	-7	-4	4	1	-4	1	/
COc1cc(OC)cc(N(C(=O)CNC(=O)c2ccco2)C(C(=O)NCC2CCCO2)c2ccccc2)c1 (centres undefined)	8	-2	2	-2	6	0	/
SMILES	GSTO1 counter	PME-1 inh	LYPLA2 inh	LYPLA1 counter	Fam108B inh	PAD4 FP inh	GSTO1 confirm
Cc1ccc(NC(=O)CN(C)C(=O)c2cccc(S(=O)(=O)N3CCc4ccccc43)c2)cc1	/	11	-1	-4	/	-2	/
CCOC(=O)c1c(C)oc2c1C(=O)c1ccccc1C2=O	66*	12	4	1	5	6	64*
COc1cccc(-c2c(-c3cc(OC)cc(OC)c3)n(C)c3ccc(-c4cccc5[nH]ccc45)cc23)c1	/	3	-3	0	/	1	/
O=C(O)c1cc2c(cn1)[nH]c1ccccc12	56*	4	1	-4	1	-3	17
CN(C)c1cccc2c(S(=O)(=O)Nc3ccccn3)cccc12	45*	7	2	1	4	-9	7
Cc1cc(C)n2nc(SC(C)C(=O)N(C)c3ccccc3)nc2n1 (centres undefined)	/	-2	5	3	/	2	/
COC(=O)CCC(=O)OC1(C)C(=O)C2=CN(CCCCO)C(c3ccc(OC)cc3)=CC2=C(Br)C1=O (centres undefined)	66*	6	3	2	4	28*	60*
Cc1ccc(NC(=O)CN(C)C(=O)c2ccccc2Sc2ccccc2C#N)cc1	4	-8	-3	-1	1	1	/
CCC(Sc1nc(-c2cccc(OC)c2)c(C#N)c(=O)[nH]1)C(=O)Nc1nnc(C(C)C)s1 (centres undefined)	50*	1	3	-3	-2	1	62*
Cc1sc(NC(=O)CCl)c(C(=O)c2ccccc2)c1C	74*	2	3	-3	-1	0	97*
COCCn1c(=O)[nH]c(=O)c2c1nc(-c1ccc(-c3ccc(Cl)cc3[N+](=O)[O-])o1)n2Cc1ccccc1	60*	15	14	2	17	-7	4
Cc1cccc(CC(=O)Nc2ccon2)c1	59*	-4	-3	-5	2	-5	6
CN(C)c1ccc(O)c2c1CC1CC3[C@@H](N(C)C)C(=O)C(C(N)=O)=C(O)[C@]3(O)C(=O)C1=C2O (some centres undefined)	40*	-6	5	3	15	3	34

Compound activity (PubChem)
